Measurements taken from a collection of fitness landscapes (doi:10.1016/j.celrep.2020.107928).
In all, about 81,000 sequences were measured (“one-hybrid fitness for binding parS DNA”: median about -0.17, highest 2% from about 0.51 on). Shown is part of a subset that was picked to be rich in the highest values.

B1: Caulobacter ParB omega fusion; a variant is named by its letters at X, in order, B8GW30 (parent)
chain: MESVVVGEPGMSEGRRGLGRGLSALLGEVDAAPAQAPGEQLGGSREAPIEILQRNPDQPRRTFREEDLEDLSNSIREKGVLQPILVRPSPDTAGEYQIVAGERAWRAAQRAGLKTVPIMVRELDDLAVLEIGIIENVQRADLNVLEEALSYKVLMEKFERTQENIAQTIGKSXSHVANXMRLLXLPDEVQSYLVSGELTAXHARAIAAAADPVALAKQIIEGGLSVRETEALARKAPNLSAGKSKGGRPPRVKDTDTQALESDLSSVLGLDVSIDHRGSTGTLTITYATLEQLDDLCNRLTRGI

Variants of: B1
Experiment: one-hybrid fitness for binding parS DNA (scaled: cognate 1, non-cognate 0); higher = stronger binding
Details: with parS DNA site
Method in brief: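 Fitness here means the log change in variant-to-wild-type read ratio between plasmids sequenced before and after selection. That scale was set so cognate equals 1 and non-cognate equals 0. The selection was a bacterial one-hybrid screen of Caulobacter ParB libraries, four specificity codons randomised, in E. coli USO carrying a HIS3 reporter with the site 19 bp from the promoter, grown 48 hours at 37°C on M9-minus-histidine with 0.1 mM IPTG and 5 mM 3-AT.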

one-hybrid fitness for binding parS DNA, 0.211:
RQTF

one-hybrid fitness for binding parS DNA, 0.955:
RINC

one-hybrid fitness for binding parS DNA, 0.913:
RSRS

one-hybrid fitness for binding parS DNA, 0.831:
RIDG

one-hybrid fitness for binding parS DNA, 0.231:
RIDH

one-hybrid fitness for binding parS DNA, 0.976:
RYVS

one-hybrid fitness for binding parS DNA, 0.331:
RQTM

one-hybrid fitness for binding parS DNA, 0.317:
RWCA

one-hybrid fitness for binding parS DNA, 0.92:
RICC
RVST

one-hybrid fitness for binding parS DNA, 0.401:
RCWN

one-hybrid fitness for binding parS DNA, 0.987:
RIDS

one-hybrid fitness for binding parS DNA, 0.266:
RLSH

one-hybrid fitness for binding parS DNA, 0.259:
RISH

one-hybrid fitness for binding parS DNA, 0.513:
RINY

one-hybrid fitness for binding parS DNA, 0.217:
RQTD

one-hybrid fitness for binding parS DNA, 0.241:
RQLF

one-hybrid fitness for binding parS DNA, 0.847:
RIRC

one-hybrid fitness for binding parS DNA, 0.94:
RFNC

one-hybrid fitness for binding parS DNA, 0.514:
RYKY

one-hybrid fitness for binding parS DNA, 0.662:
RNFG

one-hybrid fitness for binding parS DNA, 0.396:
RIDY

one-hybrid fitness for binding parS DNA, 0.97:
RILC

one-hybrid fitness for binding parS DNA, ≤ 0.2:
NQVG
TRNP
TIYS
IDLD
SILM
LWSP
SLKT
GRNC
RSRD
RPYS
RPRS
RCRD
RCYP
SCVM
FTPD
ALCC
WPLG
IPVF
FYHT
RIDD
RPNY
TGRK
MPPM
WDNC
KSER
STLE
DQQL
GHWC
KPDR
TRSC
NTIS
RGCA
RPCA
QSLF
QAWS
ATLF
PAPL
PDPW
DFDR
QQYT
KPHF
DHCA
LGTH
RQTP
RQTQ
RQTK
RQTH
KANM
NRAG
PIVT
QDIR
IPSC
PVWG
CTRC
QFWR
VWSI
QVFN
RFDF
AFNC
NFDC
RFNE
PPHC
DNGY
RIHK
RIYQ
RIYR
RIHQ
RILR
RNGM
LKKY
QVQI
YEHV
QGHV
HFFL
LRSA
AADE
CFNA
WWKS
ECSL
PWPM
PHSN
LVPK
MIPM
QNKH
NKQR
RIRQ
RIDK
RICP
RIDQ
QALV
MYER
ARTT
ANKV
AYCY
ALWS
ECMV
RYVQ
RYVF
RYKR
TTLV
NFAT
RFFF
RFFM
DFAT
QAHK
TRYI
RYKD
RYKP
TITP
LFYR
HYYD
DGDR
RINR
RIDP
RINE
QLMK
SRNE
GGVR
RSWD
RPWS
RMWP
RMWD
RSWP
PQAF
RMKV
CHNG
TAAQ
SDSD
GVLC
TGNL
DKAR
AWNT
KHTD
YNPS
QHAY
RTFK
TEAR
CSDF
IWPL
CTLY
PPSK
YQCG
DLVA
CLKA
ALKA
NLVA
LHAG
QGGK
TMSY
QLMM
SQKG
RSVD
REVC
RSVH
RPVC
AWDA
HGSI
DKKR
SPNA
LWAR
VAPG
RNFY
RNFR
RNAR
NIRE
HAKP
CTSH
HSAT
REAF
LGNC
RMVL
RMKP
RMKR
RMVK
FQCR
TNCV
IAED
TLGD
IMTY
HASR
WPLT
RLHD
RLLK
RLCR
RLSP
QRLD
GQHW
KKGT
PNTI
NASI
HCLN
TCIV
HMWR
YTVS
RLRQ
RLYK
WPPM
YLAL
RVSK
RVRK
RVRQ
RVHP
RVHD
RVYK
GPPY
YVGI
QTHG

one-hybrid fitness for binding parS DNA, 0.989:
RSWS

one-hybrid fitness for binding parS DNA, 0.866:
RIDC

one-hybrid fitness for binding parS DNA, 0.224:
RVSF

one-hybrid fitness for binding parS DNA, 0.965:
RCVC

one-hybrid fitness for binding parS DNA, 0.971:
RMVG

one-hybrid fitness for binding parS DNA, 0.311:
RTAM

one-hybrid fitness for binding parS DNA, 0.369:
RYKM

one-hybrid fitness for binding parS DNA, 0.929:
RQTT
RMKG

one-hybrid fitness for binding parS DNA, 0.357:
RYVY

one-hybrid fitness for binding parS DNA, 0.793:
RFDC
RYKS

one-hybrid fitness for binding parS DNA, 0.505:
RLLY

one-hybrid fitness for binding parS DNA, 1.01:
RQTG
RTFG
RLYC

one-hybrid fitness for binding parS DNA, 0.877:
RCRS

one-hybrid fitness for binding parS DNA, 0.775:
RSVC

one-hybrid fitness for binding parS DNA, 0.388:
RIDN

one-hybrid fitness for binding parS DNA, 1:
RCYS
RTAG
RLLC

one-hybrid fitness for binding parS DNA, 0.333:
RILM

one-hybrid fitness for binding parS DNA, 0.582:
RFFT

one-hybrid fitness for binding parS DNA, 1.03:
RING

one-hybrid fitness for binding parS DNA, 0.209:
RISP
RVGW

one-hybrid fitness for binding parS DNA, 0.442:
RLHN

one-hybrid fitness for binding parS DNA, 0.348:
RNCA

one-hybrid fitness for binding parS DNA, 0.359:
RNAY

one-hybrid fitness for binding parS DNA, 0.633:
RMCA

one-hybrid fitness for binding parS DNA, 0.93:
RVYT

one-hybrid fitness for binding parS DNA, 1.05:
RMWS

one-hybrid fitness for binding parS DNA, 0.966:
RQTC

one-hybrid fitness for binding parS DNA, 0.579:
RSCA

one-hybrid fitness for binding parS DNA, 0.846:
RKKA
RLRC

one-hybrid fitness for binding parS DNA, 0.995:
RLCC

one-hybrid fitness for binding parS DNA, 0.567:
RLVA

one-hybrid fitness for binding parS DNA, 0.572:
RTCA

one-hybrid fitness for binding parS DNA, 0.284:
RINH

one-hybrid fitness for binding parS DNA, 0.253:
RYVH

one-hybrid fitness for binding parS DNA, 0.973:
RLHC

one-hybrid fitness for binding parS DNA, 0.485:
RLCY

one-hybrid fitness for binding parS DNA, 0.969:
RISC

one-hybrid fitness for binding parS DNA, 0.825:
RVRT

one-hybrid fitness for binding parS DNA, 0.25:
RVYF

one-hybrid fitness for binding parS DNA, 0.55:
RHCA

one-hybrid fitness for binding parS DNA, 0.677:
RCCA

one-hybrid fitness for binding parS DNA, 0.247:
RIRF

one-hybrid fitness for binding parS DNA, 0.282:
RICF

one-hybrid fitness for binding parS DNA, 0.796:
RLKA

one-hybrid fitness for binding parS DNA, 0.479:
RTFY

one-hybrid fitness for binding parS DNA, 0.381:
RINM

one-hybrid fitness for binding parS DNA, 0.984:
RQTS

one-hybrid fitness for binding parS DNA, 1.09:
RCWS

one-hybrid fitness for binding parS DNA, 0.964:
RIYC

one-hybrid fitness for binding parS DNA, 0.527:
RKVA

one-hybrid fitness for binding parS DNA, 0.23:
RLYR

one-hybrid fitness for binding parS DNA, 0.977:
RIHC

one-hybrid fitness for binding parS DNA, 0.258:
RIND

one-hybrid fitness for binding parS DNA, 0.79:
RFAT

one-hybrid fitness for binding parS DNA, 0.432:
RLRN

one-hybrid fitness for binding parS DNA, 0.43:
RQTN

one-hybrid fitness for binding parS DNA, 0.98:
RLSC

one-hybrid fitness for binding parS DNA, 0.201:
RINF

one-hybrid fitness for binding parS DNA, 0.907:
RYVC

one-hybrid fitness for binding parS DNA, 0.364:
RYVN

one-hybrid fitness for binding parS DNA, 0.752:
RYKC

one-hybrid fitness for binding parS DNA, 0.416:
RSRN

one-hybrid fitness for binding parS DNA, 0.462:
RYYY

one-hybrid fitness for binding parS DNA, 0.853:
RNAG

one-hybrid fitness for binding parS DNA, 0.923:
RINS

one-hybrid fitness for binding parS DNA, 0.21:
RTAH

one-hybrid fitness for binding parS DNA, 0.927:
RVHT

one-hybrid fitness for binding parS DNA, 0.503:
RKCA
